Most compounds without a hit are left out; they make up all but 17% or so of the library.
TGFb SMAD3 inh = inhibitors of TGF-b signaling; HepG2 CAGA-GFP TGF-b/SMAD3 reporter, GFP fluorescence, 18 h; TGF-beta stimulated, 500 pg/mL final; Potency, µM (titrated, usually from 46.1 µM), inactives show top-dose activity, negative = inhibition, hits mostly inhibitors; 1.2% of 410,000 active; also: % is scaled to controls: 0 for no effect and ±100 for the full control effect; nearly all actives have a fitted effect of over 65% in size
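GFP signal (ex488/em500-530) from TGF-beta-stimulated HEPG2 CAGA-GFP cells, 500 pg/mL final, 18 h at 37 degrees C in DMEM plus 1% FBS, normalized to unstimulated and DMSO-stimulated controls.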
ATXN2 expr inh = ATXN2 expression inhibition | HEK-293 ATXN2-luciferase reporter, luminescence, 24 h | Potency, µM (titrated, usually from 57 µM), for inactives: at the top dose activity change, negative = inhibition, hits mostly inhibitors | 0.72% of 360,000 active; also: % is scaled to controls: 0 for no effect and ±100 for the full control effect; nearly all actives have a fitted effect of over 55% in size
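ATXN2-luciferase reporter cells (luciferase flanked by upstream and downstream ATXN2 gene portions) were treated 24 h at 37 °C with compounds at up to 57 uM. SteadyGlo luminescence gave expression; GF-AFC fluorescence gave viability.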
DT40 TDP1 no CPT = qHTS for Inhibitors of human tyrosyl-DNA phosphodiesterase 1 (TDP1): qHTS in cells in absence of CPT; AID 686978, 2013; 15% of 420,000 active; Potency, µM (top dose mostly 46.2 µM), for inactives: top-dose activity change, negative = growth inhibition, hits mostly inhibitors; DT40 Tdp1-/- hTDP1 cells, no CPT, ATP luminescence, 48 h; also: % is scaled to controls: 0 for no effect and ±100 for the full control effect; nearly all actives have a fitted effect of over 55% in size
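A cellular qHTS used chicken DT40 cells lacking endogenous Tdp1 but carrying stably transfected human TDP1. Compounds were applied without camptothecin, and cell growth kinetics were judged by ATP-dependent luminescence after ≥48 hr.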
TDP1 cell CPT = DT40-hTDP1 cell growth loss with CPT; chicken DT40 Tdp1-/-;hTDP1 cells + 20 nM CPT, ATP luminescence, 48 h; 12% of 420,000 active; AID 686979; Potency, µM (series often up to 46.2 µM), inactives show at the top dose activity change, negative = growth inhibition, most hits filed as inhibitors; also: % is scaled to controls: 0 for no effect and ±100 for the full control effect; nearly all actives have a fitted effect of over 55% in size
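Chicken DT40 Tdp1-/- cells stably complemented with human TDP1 were seeded at 400 cells/well in medium containing 20 nM camptothecin, exposed to pin-transferred compounds, and grown at 37 °C for at least 48 hr. Viability was read as ATP luminescence.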
HepG2 tox = kills HepG2 cells in TGF-b inhibitor counter-screen; HepG2 CAGA-GFP viability, ATP luminescence, 18 h; Potency, µM (highest dose often 46.1 µM), without a hit: at the highest dose activity change, negative = cytotoxicity, most hits filed as cytotoxic; 0.76% of 410,000 active; AID 588856
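HepG2 CAGA-GFP cells (1000/well, DMEM with 1% FBS) received compound, then TGF-beta at 500 pg/mL final, and were incubated 18 hours at 37 degrees C. Viability was read by CellTiter-Glo luminescence. Media-only wells were set as complete cell-killing and DMSO as no toxicity.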
S2 tox = reduces viability in counter-screen for ATXN expression inhibitors; Potency, µM (highest dose often 56.7 µM), actives largely listed as cytotoxic; S2 cells (HEK-293 line with an ATXN2-luciferase reporter) viability, CellTiter-Fluor protease fluorescence, 24 h; 0.49% of 400,000 active; also: nearly all actives have a fitted effect of over 40% in size
* marks the source's active call; other numbers are inactive results; [ ] = remark or other dose. Calls follow the shape of the dose curve; as a rule, active = well fitted curve in the direction sought with a large enough effect; inconclusive = small, poorly fitted or top-dose-only effect, or another doubt; inactive = no such curve, though single readings can be large; an effect the other way counts as inactive or inconclusive. Potency is read from the fitted curve at half-maximal effect.

COc1cccc(C=NNc2nnc(NN=Cc3cccc(OC)c3OC)c3ccccc23)c1OC was read as TGFb SMAD3 inh inconclusive, ATXN2 expr inh 78.3%, DT40 TDP1 no CPT 20.6µM*, TDP1 cell CPT 23.1µM*, HepG2 tox -36.7% and S2 tox inconclusive.
`CCOc1ccccc1NC(=O)CN(C)S(=O)(=O)c1ccc2nc(C)sc2c1` gave DT40 TDP1 no CPT -28.3%, TDP1 cell CPT -6.0% and HepG2 tox -12.9%.
CO[C@@H]1CN(C)C(=O)c2ccc(NC(=O)c3ccccc3F)cc2OC[C@@H](C)N(CC2CCOCC2)C[C@@H]1C was read as DT40 TDP1 no CPT -7.3% and TDP1 cell CPT -5.9%.
For Cc1cc2cc3c(cc2nc1SCC(=O)N1c2ccccc2CC1C)OCO3 (centres undefined) the results were TGFb SMAD3 inh -11.1%, ATXN2 expr inh -19.1%, DT40 TDP1 no CPT 20.6µM*, TDP1 cell CPT inconclusive, HepG2 tox -34.8% and S2 tox inactive.
Screening CCn1ccc2c(OCC(=O)Nc3ccc(OC)cc3OC)cccc2c1=O returned TGFb SMAD3 inh inconclusive, ATXN2 expr inh -13.4%, DT40 TDP1 no CPT 6.51µM*, TDP1 cell CPT inconclusive, HepG2 tox -5.1% and S2 tox inactive.
`CCOc1cc(CNC(=O)c2ccc3nc(C(C)C)oc3c2)cc(OCC)c1OCC` gave TGFb SMAD3 inh 2.5%, ATXN2 expr inh 2.9%, DT40 TDP1 no CPT 18.4µM*, TDP1 cell CPT 23.1µM*, HepG2 tox -0.2% and S2 tox inactive.
CN1CCN(c2nc(-c3cccnc3)nc3scc(-c4ccccc4)c23)CC1 was read as TGFb SMAD3 inh 21.7%, ATXN2 expr inh 4.3%, DT40 TDP1 no CPT 23.1µM*, TDP1 cell CPT inconclusive and HepG2 tox -4.0%.
`CC(=O)n1cc(N(C(=O)CCl)c2ccccc2)c2ccccc21` gave TGFb SMAD3 inh 7.08µM*, ATXN2 expr inh inconclusive, DT40 TDP1 no CPT 0.581µM*, TDP1 cell CPT 0.651µM* and HepG2 tox 7.08µM*.
`CC1Cc2ccccc2N1C(=O)CN1CCc2ccccc2C1` (centres undefined) gave TGFb SMAD3 inh 0.0%, ATXN2 expr inh -0.2%, DT40 TDP1 no CPT 25.9µM*, TDP1 cell CPT inconclusive, HepG2 tox -46.2% and S2 tox inactive.
`COc1ccccc1OC(C)C(=O)N1CCN(CCc2ccccn2)CC1` (centres undefined) gave TGFb SMAD3 inh -3.5%, ATXN2 expr inh 1.7%, DT40 TDP1 no CPT -22.5%, TDP1 cell CPT 6.2%, HepG2 tox -1.5% and S2 tox inactive.
COc1ccc([N+](=O)[O-])cc1NC(=O)C(C)Sc1nc(-c2ccccc2)cs1 (centres undefined) was read as TGFb SMAD3 inh 13.0%, ATXN2 expr inh -20.9%, DT40 TDP1 no CPT inconclusive, TDP1 cell CPT 18.4µM*, HepG2 tox 35.9% and S2 tox inactive.
CCN(CC)C(=O)C1=C(C)N(Cc2ccc(F)cc2)C(=O)C(CC(=O)NCCCN(C)C)C1 (centres undefined) was read as TGFb SMAD3 inh 11.9%, ATXN2 expr inh -5.0%, DT40 TDP1 no CPT -2.0%, TDP1 cell CPT -0.5%, HepG2 tox -1.5% and S2 tox inactive.
Screening CCOC(=O)c1cc(C#N)c(Nc2ccc(C)cc2)nc1C(F)(F)F returned TGFb SMAD3 inh 1.4%, ATXN2 expr inh 10.1%, DT40 TDP1 no CPT inconclusive, TDP1 cell CPT -27.0%, HepG2 tox 20.5% and S2 tox inactive.
Screening O=C(NCCCNc1ccc([N+](=O)[O-])cc1)C(F)(F)F returned TGFb SMAD3 inh inconclusive, ATXN2 expr inh 24.1%, DT40 TDP1 no CPT 9.8%, TDP1 cell CPT 3.8%, HepG2 tox -46.5% and S2 tox inactive.
Cc1ccc(NC(=O)c2cccc(S(=O)(=O)N3CCN(c4ccccc4)CC3)c2)nc1 was read as TGFb SMAD3 inh -14.2%, ATXN2 expr inh -4.1%, DT40 TDP1 no CPT 20.6µM*, TDP1 cell CPT 20.6µM*, HepG2 tox -3.1% and S2 tox inactive.
For CCC(=O)C1=C(c2cccc(OC)c2)N(C(=O)CC)n2c(nnc2C2CCCCC2)S1 the results were TGFb SMAD3 inh -22.8%, DT40 TDP1 no CPT 11.6µM*, TDP1 cell CPT 8.2µM* and HepG2 tox -6.6%.
For CC(NC(=O)COc1ccc(-c2nnco2)cc1)c1ccc(Cl)cc1Cl (centres undefined) the results were TGFb SMAD3 inh -34.4%, ATXN2 expr inh 0.3%, DT40 TDP1 no CPT inconclusive, TDP1 cell CPT inconclusive, HepG2 tox -19.2% and S2 tox inactive.
For Cc1nnc(-c2cccc(Br)c2)c2cn(-c3cccc(Br)c3)nc12 the results were TGFb SMAD3 inh 0.0%, ATXN2 expr inh -10.6%, DT40 TDP1 no CPT 16.4µM*, TDP1 cell CPT inconclusive, HepG2 tox -13.6% and S2 tox inactive.
For CNC(=O)/C(C#N)=C/c1c(N2CCN(c3cccc(Cl)c3)CC2)nc2c(C)cccn2c1=O the results were TGFb SMAD3 inh -14.6%, ATXN2 expr inh -28.0%, DT40 TDP1 no CPT 11.6µM*, TDP1 cell CPT inconclusive and HepG2 tox -25.1%.
`Cc1cccn2c(=O)c3cc(S(=O)(=O)c4ccccc4)c(=N)n(Cc4cccnc4)c3nc12` gave TGFb SMAD3 inh -3.8%, ATXN2 expr inh 3.1%, DT40 TDP1 no CPT 23.1µM*, TDP1 cell CPT -28.2%, HepG2 tox 10.9% and S2 tox inactive.
`CCN(c1ccccc1)S(=O)(=O)c1ccc(Cl)c(NC(=O)COC(=O)c2cccc(OC)c2O)c1` gave TGFb SMAD3 inh -1.6%, ATXN2 expr inh 0.2%, DT40 TDP1 no CPT 18.4µM*, TDP1 cell CPT inconclusive, HepG2 tox 5.9% and S2 tox inactive.
`COc1ccc(C2=NN(CN3C(=O)C(=O)c4ccccc43)C(c3ccc(Br)cc3)C2)cc1` (centres undefined) gave TGFb SMAD3 inh -3.5%, ATXN2 expr inh 53.1%, DT40 TDP1 no CPT 6.51µM*, TDP1 cell CPT 16.4µM*, HepG2 tox -20.1% and S2 tox inactive.
CCOC(=O)c1c(NC(=O)CSc2nnc(CNc3ccc(F)cc3)o2)sc(C(C)=O)c1C was read as TGFb SMAD3 inh -2.6%, ATXN2 expr inh -2.0%, DT40 TDP1 no CPT inconclusive, TDP1 cell CPT -14.1%, HepG2 tox -17.7% and S2 tox inactive.
Screening CC(NC(=O)c1cccc2c1Oc1ccccc1S2)C(=O)O (centres undefined) returned TGFb SMAD3 inh 0.4%, ATXN2 expr inh 7.1%, DT40 TDP1 no CPT -14.9%, TDP1 cell CPT -11.4%, HepG2 tox -42.4% and S2 tox inactive.
Screening C=CCOC(=O)N1CCC2CC1c1cc(-c3cccc(C)c3)ccc12 (centres undefined) returned TGFb SMAD3 inh -35.3%, ATXN2 expr inh 3.6%, DT40 TDP1 no CPT inconclusive, TDP1 cell CPT inconclusive, HepG2 tox -39.9% and S2 tox inactive.

High-throughput results deposited in PubChem by National Center for Advancing Translational Sciences (NCATS).
